Experimental data: the supplement of paper PMC4466140

What follows are binders tested against AgAbp1 (assay: SPOT peptide array binding signal intensity (averaged, normalized) (arbitrary units (background-subtracted, floor 0; scale differs between SH3 domains)); higher = stronger binding of the SH3 domain to the peptide).
Experimental: (§1)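 GST-tagged SH3 domains from S. cerevisiae (Sc), A. gossypii (Ag), C. albicans (Ca) and S. pombe (Sp) were incubated at 10 ug/ml overnight at 4 C on cellulose SPOT membranes carrying 292 synthetic 15-mer peptides mined from the S. cerevisiae proteome (cysteines replaced by serines). Binding was detected with anti-GST antibody, HRP secondary and chemiluminescence, quantified with Genespotter, and reported as normalized spot intensities averaged over biological replicates.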

Binder | SPOT peptide array binding signal intensity
QQNRPLPQLPNRNNR | 30

Each binder was assayed against AgBbc1 in the same assay as above.
Experimental: as §1

Binder | SPOT peptide array binding signal intensity
QQNRPLPQLPNRNNR | 585

These binders were tested against AgBem1-D1 in the same assay as above.
Experimental: as §1

Binder | SPOT peptide array binding signal intensity
QQNRPLPQLPNRNNR | 98.5

The binders below were run against AgBzz1-D1 in the same assay as above.
Experimental: as §1

Binder | SPOT peptide array binding signal intensity
QQNRPLPQLPNRNNR | 73

The binders below were run against AgBzz1-D2 in the same assay as above.
Experimental: as §1

Binder | SPOT peptide array binding signal intensity
QQNRPLPQLPNRNNR | 80

These binders were tested against AgCyk3 in the same assay as above.
Experimental: as §1

Binder | SPOT peptide array binding signal intensity
QQNRPLPQLPNRNNR | 102

What follows are binders tested against AgFus1 in the same assay as above.
Experimental: as §1

Binder | SPOT peptide array binding signal intensity
QQNRPLPQLPNRNNR | 17

What follows are binders tested against AgHof1 in the same assay as above.
Experimental: as §1

Binder | SPOT peptide array binding signal intensity
QQNRPLPQLPNRNNR | 938

These binders were tested against AgHse1 in the same assay as above.
Experimental: as §1

Binder | SPOT peptide array binding signal intensity
QQNRPLPQLPNRNNR | 29

The binders below were run against AgLsb1 in the same assay as above.
Experimental: as §1

Binder | SPOT peptide array binding signal intensity
QQNRPLPQLPNRNNR | 148

Each binder was assayed against AgLsb4 in the same assay as above.
Experimental: as §1

Binder | SPOT peptide array binding signal intensity
QQNRPLPQLPNRNNR | 1970

The binders below were run against AgMyo5 in the same assay as above.
Experimental: as §1

Binder | SPOT peptide array binding signal intensity
QQNRPLPQLPNRNNR | ≤ 0

These binders were tested against AgNbp2 in the same assay as above.
Experimental: as §1

Binder | SPOT peptide array binding signal intensity
QQNRPLPQLPNRNNR | 0.5

These binders were tested against AgRvs167 in the same assay as above.
Experimental: as §1

Binder | SPOT peptide array binding signal intensity
QQNRPLPQLPNRNNR | 797

Each binder was assayed against AgSho1 in the same assay as above.
Experimental: as §1

Binder | SPOT peptide array binding signal intensity
QQNRPLPQLPNRNNR | 2750

What follows are binders tested against AgSla1-D1-D2 in the same assay as above.
Experimental: as §1

Binder | SPOT peptide array binding signal intensity
QQNRPLPQLPNRNNR | 1

These binders were tested against AgSla1-D3 in the same assay as above.
Experimental: as §1

Binder | SPOT peptide array binding signal intensity
QQNRPLPQLPNRNNR | ≤ 0

These binders were tested against CaAbp1-D1 in the same assay as above.
Experimental: as §1

Binder | SPOT peptide array binding signal intensity
QQNRPLPQLPNRNNR | 32

The binders below were run against CaAbp1-D2 in the same assay as above.
Experimental: as §1

Binder | SPOT peptide array binding signal intensity
QQNRPLPQLPNRNNR | 6

Each binder was assayed against CaBbc1 in the same assay as above.
Experimental: as §1

Binder | SPOT peptide array binding signal intensity
QQNRPLPQLPNRNNR | 1000

The binders below were run against CaBem1-D1 in the same assay as above.
Experimental: as §1

Binder | SPOT peptide array binding signal intensity
QQNRPLPQLPNRNNR | 26.5

The binders below were run against CaBzz1-D1 in the same assay as above.
Experimental: as §1

Binder | SPOT peptide array binding signal intensity
QQNRPLPQLPNRNNR | 132

The binders below were run against CaBzz1-D2 in the same assay as above.
Experimental: as §1

Binder | SPOT peptide array binding signal intensity
QQNRPLPQLPNRNNR | 90.5

These binders were tested against CaCyk3 in the same assay as above.
Experimental: as §1

Binder | SPOT peptide array binding signal intensity
QQNRPLPQLPNRNNR | 35

Each binder was assayed against CaFus1 in the same assay as above.
Experimental: as §1

Binder | SPOT peptide array binding signal intensity
QQNRPLPQLPNRNNR | 74

What follows are binders tested against CaHof1 in the same assay as above.
Experimental: as §1

Binder | SPOT peptide array binding signal intensity
QQNRPLPQLPNRNNR | 17

What follows are binders tested against CaHse1 in the same assay as above.
Experimental: as §1

Binder | SPOT peptide array binding signal intensity
QQNRPLPQLPNRNNR | 49.2

The binders below were run against CaLsb1 in the same assay as above.
Experimental: as §1

Binder | SPOT peptide array binding signal intensity
QQNRPLPQLPNRNNR | 1.5

These binders were tested against CaLsb4 in the same assay as above.
Experimental: as §1

Binder | SPOT peptide array binding signal intensity
QQNRPLPQLPNRNNR | 4700

Each binder was assayed against CaMyo5 in the same assay as above.
Experimental: as §1

Binder | SPOT peptide array binding signal intensity
QQNRPLPQLPNRNNR | 4

What follows are binders tested against CaNbp2 in the same assay as above.
Experimental: as §1

Binder | SPOT peptide array binding signal intensity
QQNRPLPQLPNRNNR | 100

Each binder was assayed against CaRvs167 in the same assay as above.
Experimental: as §1

Binder | SPOT peptide array binding signal intensity
QQNRPLPQLPNRNNR | 1040

Each binder was assayed against CaRvs167-3 in the same assay as above.
Experimental: as §1

Binder | SPOT peptide array binding signal intensity
QQNRPLPQLPNRNNR | 1.75

Each binder was assayed against CaSho1 in the same assay as above.
Experimental: as §1

Binder | SPOT peptide array binding signal intensity
QQNRPLPQLPNRNNR | 658

These binders were tested against CaSla1-D1-D2 in the same assay as above.
Experimental: as §1

Binder | SPOT peptide array binding signal intensity
QQNRPLPQLPNRNNR | 738

These binders were tested against CaSla1-D3 in the same assay as above.
Experimental: as §1

Binder | SPOT peptide array binding signal intensity
QQNRPLPQLPNRNNR | 3.25

The binders below were run against ScAbp1 in the same assay as above.
Experimental: as §1

Binder | SPOT peptide array binding signal intensity
QQNRPLPQLPNRNNR | 62

What follows are binders tested against ScBbc1 in the same assay as above.
Experimental: as §1

Binder | SPOT peptide array binding signal intensity
QQNRPLPQLPNRNNR | 65

The binders below were run against ScBem1-D1 in the same assay as above.
Experimental: as §1

Binder | SPOT peptide array binding signal intensity
QQNRPLPQLPNRNNR | 9

These binders were tested against ScBzz1-D1 in the same assay as above.
Experimental: as §1

Binder | SPOT peptide array binding signal intensity
QQNRPLPQLPNRNNR | 25

These binders were tested against ScBzz1-D2 in the same assay as above.
Experimental: as §1

Binder | SPOT peptide array binding signal intensity
QQNRPLPQLPNRNNR | 21

Each binder was assayed against ScCyk3 in the same assay as above.
Experimental: as §1

Binder | SPOT peptide array binding signal intensity
QQNRPLPQLPNRNNR | 4

What follows are binders tested against ScFus1 in the same assay as above.
Experimental: as §1

Binder | SPOT peptide array binding signal intensity
QQNRPLPQLPNRNNR | 22

What follows are binders tested against ScHof1 in the same assay as above.
Experimental: as §1

Binder | SPOT peptide array binding signal intensity
QQNRPLPQLPNRNNR | 70.2

What follows are binders tested against ScHse1 in the same assay as above.
Experimental: as §1

Binder | SPOT peptide array binding signal intensity
QQNRPLPQLPNRNNR | ≤ 0

What follows are binders tested against ScLsb1 in the same assay as above.
Experimental: as §1

Binder | SPOT peptide array binding signal intensity
QQNRPLPQLPNRNNR | 95

The binders below were run against ScLsb2 in the same assay as above.
Experimental: as §1

Binder | SPOT peptide array binding signal intensity
QQNRPLPQLPNRNNR | 36.5

What follows are binders tested against ScLsb3 in the same assay as above.
Experimental: as §1

Binder | SPOT peptide array binding signal intensity
QQNRPLPQLPNRNNR | 6550

Each binder was assayed against ScLsb4 in the same assay as above.
Experimental: as §1

Binder | SPOT peptide array binding signal intensity
QQNRPLPQLPNRNNR | 1180

These binders were tested against ScMyo3 in the same assay as above.
Experimental: as §1

Binder | SPOT peptide array binding signal intensity
QQNRPLPQLPNRNNR | ≤ 0

The binders below were run against ScMyo5 in the same assay as above.
Experimental: as §1

Binder | SPOT peptide array binding signal intensity
QQNRPLPQLPNRNNR | ≤ 0

The binders below were run against ScNbp2 in the same assay as above.
Experimental: as §1

Binder | SPOT peptide array binding signal intensity
QQNRPLPQLPNRNNR | 23

The binders below were run against ScPex13 in the same assay as above.
Experimental: as §1

Binder | SPOT peptide array binding signal intensity
QQNRPLPQLPNRNNR | 1010

What follows are binders tested against ScRvs167 in the same assay as above.
Experimental: as §1

Binder | SPOT peptide array binding signal intensity
QQNRPLPQLPNRNNR | 1370

These binders were tested against ScSho1 in the same assay as above.
Experimental: as §1

Binder | SPOT peptide array binding signal intensity
QQNRPLPQLPNRNNR | 6410

The binders below were run against ScSla1-D1-D2 in the same assay as above.
Experimental: as §1

Binder | SPOT peptide array binding signal intensity
QQNRPLPQLPNRNNR | 383

Each binder was assayed against ScSla1-D3 in the same assay as above.
Experimental: as §1

Binder | SPOT peptide array binding signal intensity
QQNRPLPQLPNRNNR | 2

What follows are binders tested against SpAbp1-D1 in the same assay as above.
Experimental: as §1

Binder | SPOT peptide array binding signal intensity
QQNRPLPQLPNRNNR | 17

The binders below were run against SpBbc1 in the same assay as above.
Experimental: as §1

Binder | SPOT peptide array binding signal intensity
QQNRPLPQLPNRNNR | 28

The binders below were run against SpBzz1-D1 in the same assay as above.
Experimental: as §1

Binder | SPOT peptide array binding signal intensity
QQNRPLPQLPNRNNR | 450
